# Results published in PubChem BioAssay (Tox21).
# Inconclusive results are not listed. Entries that show only a call come without a potency. Active and inactive are the calls of the source. Unless noted, calls come from the whole dose curve.
# How the values were obtained:
# [1] = Nuclear factor erythroid 2-related factor 2/antioxidant responsive element (Nrf2/ARE) small molecule agonists: qHTS cell viability counter screen in human keratinocytes (AID 1919968; active = well fitted curve in the direction sought with a large enough effect in the repeat runs; an effect the other way counts as inactive or inconclusive; note: nearly all actives have a fitted effect of over 55% in size)
# Outline: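 Measured as CellTiter-Fluor fluorescence, this readout tracks cytotoxicity in the same wells as the ARE-luciferase screen. HaCaT reporter cells (1,500/well) received compounds after a 5 h pre-incubation and were exposed for 23 h.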
# [2] = Nuclear factor erythroid 2-related factor 2/antioxidant responsive element (Nrf2/ARE) small molecule agonists: luciferase reporter gene qHTS assay in human keratinocytes (AID 1919969); note: nearly all actives have a fitted effect of over 35% in size
# [3] = biological target: Gonadotropin-releasing hormone receptor (Homo sapiens) (UniProt P30968); test: Human gonadotropin-releasing hormone receptor (GnRHR) small molecule agonists, calcium flux assay in GnRHR-HEK293 cells (AID 1920063); note: nearly all actives have a fitted effect of over 35% in size
# Outline: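 Fluorescence kinetics (480 nm excitation, 540 nm emission; 3 min, 1 s steps) report calcium mobilisation in human GnRHR-HEK293 cells in agonist mode. Dye incubation: 1 h, 37 C.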
# [4] = biological target: KiSS-1 receptor (Homo sapiens) (UniProt Q969F8); test: Human kisspeptin (KISS1R) small molecule agonists, calcium flux assay in KISS1R-HEK293 cells (AID 1920064; active = well fitted curve in the direction sought with a large enough effect in the repeat runs; an effect the other way counts as inactive or inconclusive)
# Outline: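 Measures KISS1R agonism through calcium-sensitive dye fluorescence in stably transfected HEK293 cells, read for 3 min after pin-tool compound delivery; 15-point titrations in triplicate.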
# [5] = G protein-coupled receptor (GPCR) small molecule agonists, calcium flux assay: HEK293 wild type cell line counter screen (AID 1920065)
# Outline: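 Readout: fluorescence at 480 nm excitation/540 nm emission, sampled at 1 s intervals for 3 min. Cells had been cultured 18 h, then dye-loaded 1 h at 37 C before compound or ATP addition.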
# [6] = p53 small molecule agonists, cell-based qHTS assay with rat liver microsomes (AID 1963578)
# Outline: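 Compound in DMSO added to p53RE-bla cells 5 h post-plating; rat microsomes/NADPH 0.5 mg/mL final; 16 h, 37 C; LiveBLAzer 2 h RT.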
# [7] = p53 small molecule agonists, cell-based qHTS assay with human liver microsomes: qHTS cell viability counter screen (AID 1963579); note: nearly all actives have a fitted effect of over 45% in size
# Outline: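 HLM-supplemented (0.5 mg/mL final) and NADPH-supplemented (0.5 mg/mL final) p53RE-bla cultures, 4,000 cells per well, were dosed with compounds in DMSO for 16 h at 37 C; luminescent ATP detection (CellTiter-Glo, 30 min, room temperature) quantified surviving cells.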
# [8] = p53 small molecule agonists, cell-based qHTS assay with rat liver microsomes: qHTS cell viability counter screen (AID 1963580); note: nearly all actives have a fitted effect of over 45% in size
# Outline: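 Viability is assessed in parallel with the p53 reporter read: HCT-116 p53RE-bla cells receive compounds plus rat microsomes and NADPH (0.5 mg/mL final apiece), incubate 16 h at 37 C, and then CellTiter-Glo luminescence is recorded.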
# [9] = p53 small molecule agonists, cell-based qHTS assay (AID 1963582; active = well fitted activation curve with a large enough effect in the signal ratio in the repeat runs, not every such curve was filed as active; the % refers to the signal ratio)
# Outline: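 Compounds are pin-transferred in DMSO onto p53RE-bla cells and incubated 16 h at 37 C. The B/G FRET beta-lactamase substrate is then applied for 2 h at RT and fluorescence recorded.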
# [10] = biological target: 5-hydroxytryptamine receptor 2A (Homo sapiens) (UniProt P28223); test: 5-hydroxytryptamine receptor 2A (HTR2A) small molecule antagonists, cell-based qHTS assay (AID 1963586); note: nearly all actives have a fitted effect of over 45% in size; note: potency is the fitted concentration of half-maximal effect
# Outline: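 Antagonist-mode intracellular calcium assay: DOI (4 nM) added after 5 min compound pre-incubation at room temperature to dye-loaded HTR2A-CHO cells. Fluorescence followed for 3 min, sampled every second.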
# [11] = biological target: Muscarinic acetylcholine receptor M1 (Homo sapiens) (UniProt P11229); test: Cholinergic receptor muscarinic 1 (CHRM1) small molecule antagonists, cell-based qHTS assay (AID 1963588); note: nearly all actives have a fitted effect of over 40% in size; note: potency is the fitted concentration of half-maximal effect
# Outline: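 CHRM1-CHO calcium-flux assay, antagonist mode. Cells were seeded 18 h, dye-loaded 1 h at 37 C and given compound for 5 min at RT, then acetylcholine was added at 50nM. FDSS fluorescence was read 3 min; 15 concentrations, three runs.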
# [12] = biological target: Muscarinic acetylcholine receptor M1 (Homo sapiens) (UniProt P11229); test: Cholinergic receptor muscarinic 1 (CHRM1) small molecule agonists, cell-based qHTS assay (AID 1963589); note: nearly all actives have a fitted effect of over 35% in size
# Outline: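 Each compound was tested at 15 concentrations across three independent runs on dye-loaded CHO cells stably expressing human CHRM1, reading intracellular calcium fluorescence kinetically at 1 sec intervals.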
# [13] = cAMP Responsive Elements (CRE) small molecule agonists, cell-based qHTS assay (AID 1963590)
# Outline: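 Cell line: CRE-bla HEK 293T; medium DMEM/10% dialyzed FBS/0.1 mM NEAA/1 mM pyruvate/25 mM HEPES; 3 h compound exposure; beta-lactamase FRET readout after 2 h substrate loading at RT.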
# [14] = cAMP Responsive Elements (CRE) small molecule antagonists, cell-based qHTS assay (AID 1963591; active = well fitted inhibition curve with a large enough effect in the signal ratio in the repeat runs, not every such curve was filed as active; the % refers to the signal ratio)
# Outline: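 Inhibition of NKH477-driven (0.25 uM final) CRE-beta-lactamase signal in HEK293T cells, 3 h compound exposure at 37 °C, detected by FRET substrate fluorescence.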
# [15] = biological target: Beta-2 adrenergic receptor (Homo sapiens) (UniProt P07550); test: Adrenergic beta2 receptor (ADRB2) small molecule antagonists, cell-based qHTS assay (AID 1963592); note: nearly all actives have a fitted effect of over 50% in size; note: potency is the fitted concentration of half-maximal effect
# Outline: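 Cells (CHO, stable ADRB2 overexpression) incubated 18-20hr at 37C; compounds added from DMSO; agonist mix (1nM isoproterenol, 100uM IBMX, 25uM Ro-20-1724) added; 0.5hr RT; d2-cAMP and anti-cAMP-cryptate added; 1hr RT; 665/615 nm read.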
# [16] = biological target: D(2) dopamine receptor (Homo sapiens) (UniProt P14416); test: Dopamine D2 receptor (DRD2) small molecule agonists, cell-based qHTS assay (AID 1963594); note: nearly all actives have a fitted effect of over 35% in size
# Outline: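 HEK293 cells stably expressing human DRD2, pre-treated with PDE inhibitor Ro20-1724 (0.1 mM final) and compound 10 min at room temperature, then stimulated with NKH477 (200nM […]) for 30 min. cAMP read by HTRF (665/620 nm).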
# [17] = biological target: D(2) dopamine receptor (Homo sapiens) (UniProt P14416); test: Dopamine D2 receptor (DRD2) small molecule antagonists, cell-based qHTS assay (AID 1963595; active = well fitted inhibition curve with a large enough effect in the signal ratio in the repeat runs, with a control signal flat; the % refers to the signal ratio)
# Outline: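 HEK293 cells stably expressing DRD2 were preincubated with 0.1 mM Ro20-1724, then with compound for 10 min at room temperature. Cells were stimulated with 200 nM NKH477 plus 12 nM quinpirole for 30 min, and cAMP was read by HTRF.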
# [18] = biological target: 5-hydroxytryptamine receptor 2A (Homo sapiens) (UniProt P28223); test: 5-hydroxytryptamine receptor 2A (HTR2A) small molecule agonists, cell-based qHTS assay (AID 1963587); note: nearly all actives have a fitted effect of over 30% in size
# Outline: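 CHO cells stably expressing human HTR2A, plated 18 h, loaded with calcium dye 1 h at 37 C. Agonist mode: compounds added and intracellular calcium fluorescence recorded kinetically for 2 min at 1 sec intervals.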
# [19] = p53 small molecule agonists, cell-based qHTS assay: qHTS cell viability counter screen (AID 1963581); note: nearly all actives have a fitted effect of over 45% in size
# Outline: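 In the same plates used for the p53 bla reporter, HCT-116 cells given compounds for 16 h at 37 C received CellTiter-Glo; luminescence was recorded 30 min later at room temperature.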
# [20] = biological target: Beta-2 adrenergic receptor (Homo sapiens) (UniProt P07550); test: Adrenergic beta2 receptor (ADRB2) small molecule agonists, cell-based qHTS assay (AID 1963593);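 note: CHO cells stably overexpressing human ADRB2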
# Outline: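 CHO cells stably over-expressing ADRB2 were plated overnight at 37C, then dosed with compounds plus a stimulation mix containing 100uM IBMX and 25uM Ro-20-1724 for 0.5hr at room temperature. cAMP was measured by HTRF competition, 1hr.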
# D(2) dopamine receptor (Homo sapiens), sequence (P14416 whole entry, looked up): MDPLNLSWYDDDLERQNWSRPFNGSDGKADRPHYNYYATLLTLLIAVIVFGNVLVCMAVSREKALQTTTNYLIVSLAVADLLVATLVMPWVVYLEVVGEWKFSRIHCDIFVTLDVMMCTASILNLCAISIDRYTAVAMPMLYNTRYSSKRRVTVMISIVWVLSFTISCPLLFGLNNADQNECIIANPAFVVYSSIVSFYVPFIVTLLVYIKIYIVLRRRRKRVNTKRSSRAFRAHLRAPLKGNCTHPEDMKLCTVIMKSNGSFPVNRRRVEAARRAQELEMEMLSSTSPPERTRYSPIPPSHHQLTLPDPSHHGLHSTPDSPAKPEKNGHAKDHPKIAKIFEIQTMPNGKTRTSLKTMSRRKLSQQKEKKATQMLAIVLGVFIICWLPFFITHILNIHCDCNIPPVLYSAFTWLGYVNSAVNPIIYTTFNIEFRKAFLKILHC
# Beta-2 adrenergic receptor (Homo sapiens), sequence (P07550 whole entry, looked up): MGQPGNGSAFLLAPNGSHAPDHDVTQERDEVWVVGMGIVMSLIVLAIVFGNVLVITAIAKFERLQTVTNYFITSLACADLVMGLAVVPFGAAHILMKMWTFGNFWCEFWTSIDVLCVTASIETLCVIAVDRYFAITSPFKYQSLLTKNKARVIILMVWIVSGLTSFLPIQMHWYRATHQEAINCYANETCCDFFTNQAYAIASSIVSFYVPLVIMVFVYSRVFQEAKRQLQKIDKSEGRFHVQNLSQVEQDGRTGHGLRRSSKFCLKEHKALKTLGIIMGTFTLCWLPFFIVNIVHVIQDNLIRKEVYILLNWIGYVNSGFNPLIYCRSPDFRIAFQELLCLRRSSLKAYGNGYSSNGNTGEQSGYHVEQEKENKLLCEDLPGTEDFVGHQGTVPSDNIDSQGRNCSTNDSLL
# 5-hydroxytryptamine receptor 2A (Homo sapiens), sequence (P28223 whole entry, looked up): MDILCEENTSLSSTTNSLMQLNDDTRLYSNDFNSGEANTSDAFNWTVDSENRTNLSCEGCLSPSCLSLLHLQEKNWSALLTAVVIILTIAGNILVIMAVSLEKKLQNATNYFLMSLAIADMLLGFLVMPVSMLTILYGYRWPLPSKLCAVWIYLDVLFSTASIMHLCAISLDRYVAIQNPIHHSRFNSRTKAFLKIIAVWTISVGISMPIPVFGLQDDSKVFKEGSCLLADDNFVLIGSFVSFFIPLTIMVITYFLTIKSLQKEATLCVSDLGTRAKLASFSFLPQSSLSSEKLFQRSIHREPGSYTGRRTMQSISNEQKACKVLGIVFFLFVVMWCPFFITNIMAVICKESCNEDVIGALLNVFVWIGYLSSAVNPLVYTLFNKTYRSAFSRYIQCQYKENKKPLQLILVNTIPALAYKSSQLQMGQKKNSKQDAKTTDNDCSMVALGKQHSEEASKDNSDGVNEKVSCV
# KiSS-1 receptor (Homo sapiens), sequence (Q969F8 whole entry, looked up): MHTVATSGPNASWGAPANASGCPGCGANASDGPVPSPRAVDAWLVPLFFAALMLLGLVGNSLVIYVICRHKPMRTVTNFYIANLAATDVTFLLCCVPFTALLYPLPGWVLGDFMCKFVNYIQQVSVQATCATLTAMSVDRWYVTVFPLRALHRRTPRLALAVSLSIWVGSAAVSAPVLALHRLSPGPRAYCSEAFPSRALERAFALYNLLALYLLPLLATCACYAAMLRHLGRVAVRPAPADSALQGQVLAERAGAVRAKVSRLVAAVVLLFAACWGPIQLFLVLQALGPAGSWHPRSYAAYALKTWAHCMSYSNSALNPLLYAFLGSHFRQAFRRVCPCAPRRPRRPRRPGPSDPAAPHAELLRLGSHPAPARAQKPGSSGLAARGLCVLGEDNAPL
# Gonadotropin-releasing hormone receptor (Homo sapiens), sequence (P30968 whole entry, looked up): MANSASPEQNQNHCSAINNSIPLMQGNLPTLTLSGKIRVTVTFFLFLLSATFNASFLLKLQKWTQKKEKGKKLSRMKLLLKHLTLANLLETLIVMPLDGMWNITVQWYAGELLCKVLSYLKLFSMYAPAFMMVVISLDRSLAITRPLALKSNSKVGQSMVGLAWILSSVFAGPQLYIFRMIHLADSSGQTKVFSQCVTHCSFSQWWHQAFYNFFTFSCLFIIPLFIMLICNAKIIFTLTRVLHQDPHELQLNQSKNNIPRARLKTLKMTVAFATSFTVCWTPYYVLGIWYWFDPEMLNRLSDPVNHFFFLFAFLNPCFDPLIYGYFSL
# Muscarinic acetylcholine receptor M1 (Homo sapiens), sequence (P11229 whole entry, looked up): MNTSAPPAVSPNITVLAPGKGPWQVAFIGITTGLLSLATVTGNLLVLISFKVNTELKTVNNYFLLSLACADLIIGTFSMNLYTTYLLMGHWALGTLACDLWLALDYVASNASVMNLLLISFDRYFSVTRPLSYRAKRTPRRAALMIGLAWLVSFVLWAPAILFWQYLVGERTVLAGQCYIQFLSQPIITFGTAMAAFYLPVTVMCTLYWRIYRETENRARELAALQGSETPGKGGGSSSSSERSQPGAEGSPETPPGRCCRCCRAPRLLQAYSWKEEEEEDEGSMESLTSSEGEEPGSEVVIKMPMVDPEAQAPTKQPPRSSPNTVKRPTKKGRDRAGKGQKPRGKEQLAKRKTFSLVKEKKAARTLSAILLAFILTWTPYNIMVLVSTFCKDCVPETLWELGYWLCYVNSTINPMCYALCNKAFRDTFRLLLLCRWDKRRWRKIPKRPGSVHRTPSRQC
Structure (SMILES),Potency [1],Potency [2],Potency [3],Potency [4],Potency [5],Potency [6],Potency [7],Potency [8],Potency [9],Potency [10],Potency [11],Potency [12],Potency [13],Potency [14],Potency [15],Potency [16],Potency [17],Potency [18],Potency [19],Potency [20]
CCCNC(C)C(=O)Nc1c(C)csc1C(=O)OC (stereo unspecified),inactive,inactive,inactive,inactive,inactive,inactive,inactive,inactive,inactive,inactive,inactive,inactive,inactive,inactive,inactive,inactive,inactive,,,
COc1cc(C(=O)OCCCN2CCCN(CCCOC(=O)c3cc(OC)c(OC)c(OC)c3)CC2)cc(OC)c1OC,inactive,inactive,inactive,inactive,inactive,inactive,inactive,inactive,inactive,inactive,7.29 µM (active),inactive,inactive,,inactive,inactive,inactive,inactive,,
CCOC(=O)COC(=O)c1cc(Oc2ccc(C(F)(F)F)cc2Cl)ccc1[N+](=O)[O-],inactive,inactive,inactive,inactive,inactive,inactive,inactive,inactive,,inactive,inactive,inactive,,,61.1 µM (active),inactive,,inactive,inactive,
COc1ccc(/C=C/c2cc(OC)cc(=O)o2)cc1,inactive,inactive,inactive,inactive,inactive,inactive,inactive,inactive,,9.64 µM (active),inactive,inactive,,inactive,inactive,inactive,inactive,inactive,,inactive
Cc1c(-c2ccccc2)oc2c(C(=O)OCCN3CCCCC3)cccc2c1=O,inactive,inactive,inactive,inactive,inactive,inactive,inactive,inactive,,,,,,inactive,inactive,inactive,,,inactive,inactive
OCCCS,inactive,inactive,inactive,inactive,inactive,inactive,inactive,inactive,,inactive,inactive,inactive,,,,inactive,,inactive,inactive,inactive
COCCc1ccc(OCC2CO2)cc1 (stereo unspecified),inactive,inactive,inactive,inactive,inactive,inactive,inactive,inactive,,inactive,inactive,inactive,inactive,inactive,inactive,,inactive,inactive,,inactive
